According to PubChem BioAssay:

Experiment: viability loss with induced miR-34 in A549 – imaging, A549 dox-inducible miR-34, nuclei and caspase counts, primary screen (AID 1347080); note: test concentration not given here
Details: A549 miR-34 inducible, Hoechst nuclei count, 48 h; measured here: total cells without miR-34 induction

| SMILES | cell count |
| --- | --- |
| O=C(OCc1ccccc1)[C@H](O)c1ccccc1 | 5350 |
| CCCCC[C@H](O)/C=C/[C@H]1[C@H](O)CC(=O)[C@@H]1CCCCCCCCC(=O)O | 5700 |
| CCCCCCCCCCCCCCP(=O)(O)O | 5470 |
| CCCCCCCC/C=C\CCCCCCCC(=O)N[C@H](CO)Cc1ccc(O)cc1 | 5860 |
| CCCCC[C@@](C)(O)/C=C/[C@@H]1C(C/C=C\CCCC(=O)O)[C@@H](O)C[C@H]1O (stereo not given in full) | 6510 |
| CCCCC[C@H](O)/C=C/[C@@H]1[C@H]2CC(CCCCC(=O)O)O[C@H]2C[C@H]1O (stereo not given in full) | 7150 |
| CCCCC[C@H](O)/C=C/[C@@H]1[C@H](CCCCCCC(=O)O)[C@@H](O)C[C@H]1O | 6530 |
| CC(=O)O[C@@]12C[C@@H](C)[C@@]3(O)[C@@H](C=C(CO)C[C@]4(O)C(=O)C(C)=C[C@@H]34)[C@@H]1C2(C)C | 5470 |
| CCCCCCCCCCCCCCCCOC[C@H](COP(=O)([O-])OCC[N+](C)(C)C)OCC | 5580 |
| CCCCCCCCCCCCCCCC(=O)N[C@H](C)CO | 6310 |
| CCCCC[C@](C)(O)/C=C/[C@@H]1[C@@H](C/C=C\CCCC(=O)O)[C@@H](O)C[C@H]1O | 5570 |
| CCCCCCCC/C=C\CCCCCC(=O)O | 5860 |
| Cc1c(C)c2c(c(C)c1O)CCC(C)(CCCC(C)C(=O)O)O2 (stereo not given) | 6120 |
| CCCCC[C@@](C)(O)/C=C/[C@@H]1[C@@H](C/C=C\CCCC(=O)OC)[C@@H](O)C[C@H]1O | 6260 |
| COc1ccc(/C=C/c2ccccc2F)cc1 | 6700 |
| CCCCCCCCCCOc1ccc(OCC(=O)Cn2cc(C(=O)OC)c3cc(C(=O)O)ccc32)cc1 | 6490 |
| OCCC/C=C/c1ccccc1 | 6210 |
| CC(C)=CCC/C(C)=C/CC/C(C)=C/CC[C@]1(C)CCc2cc(O)cc(C)c2O1 | 5720 |
| CC(C)(C)OC(=O)Nc1cccc2[nH]ccc12 | 5440 |
| CCCCCCC[C@H](O)/C=C/[C@@H]1[C@@H](C/C=C\CCCC(=O)O)[C@@H](O)C[C@H]1O | 6520 |

| SMILES | cell count |
| --- | --- |
| O=P(O)(O)OC1[C@H](O)[C@H](O)C(O)[C@H](O)[C@H]1O (stereo not given in full) | 5790 |
| C[C@]12CC[C@@H]3c4cc(O)c(O)cc4CC[C@H]3[C@@H]1CC[C@@H]2O | 5920 |
| CC#CCC(C)[C@@H](O)/C=C/[C@@H]1[C@H]2C/C(=C\CCCC(=O)O)C[C@H]2C[C@H]1O (stereo not given in full) | 5500 |
| CCCCCCCCCCCCCCCCCC(=O)N[C@H]1CCOC1=O | 6000 |
| CCCCCC/C=C\CCCCCCCC(=O)OCC | 6150 |
| NC(=O)CCC/C=C\C[C@@H]1[C@@H](/C=C/[C@@H](O)CCc2ccccc2)[C@H](O)C[C@@H]1O | 6460 |
| CCCCC/C=C/C/C=C/CCCCCCCC(=O)O | 6150 |
| CC(C)Oc1ccc(Cc2ccc(NC3=NCCN3)cc2)cc1 | 6040 |
| OC1C[C@@H]2[C@@H](CC[C@@H](O)CCc3ccccc3)[C@H](O)C[C@@H]2O1 (stereo not given in full) | 5890 |
| CCCC[C@H](C)C[C@H](O)/C=C/[C@@H]1[C@@H](CCCCCCC(=O)O)[C@@H](O)C[C@H]1O | 5900 |
| CCNC1=N[C@@H]2[C@@H](O)[C@H](O)[C@@H](CO)O[C@@H]2S1 | 6640 |
| CCCCC[C@H]1/C=C/[C@@H]2[C@@H](C/C=C\CCCC(=O)O1)[C@@H](O)C[C@H]2O | 4580 |
| CCCCCCCCCC(=O)N[C@@H](CN1CCOCC1)[C@@H](O)c1ccccc1 | 5940 |
| O=C(O)CCCCCC[C@@H]1C(=O)NC(=O)N1CCC(O)C1CCCCC1 (stereo not given in full) | 5460 |
| O=C(O)CCC/C=C\C[C@H]1[C@@H](/C=C/[C@@H](O)CCc2ccccc2)[C@H](O)C[C@@H]1O | 6100 |
| O=C(O)CCCCCCCCCCCNC(=O)NC12CC3CC(CC(C3)C1)C2 | 5470 |
| COc1ccc(/C=C/c2cc(O)cc(O)c2)cc1O | 6250 |
| CCCCC(C)(C)[C@H](O)/C=C/[C@H]1C=CC(=O)[C@@H]1CCCCCCC(=O)O | 5490 |
| O=C(O)CCCCCCC1C(=O)N(Cc2ccccc2)C(=O)N1NCC(O)C1CCCCC1 (stereo not given) | 6590 |
| CC(C(=O)Nc1cccc(N=Cc2c(O)ccc3ccccc23)c1)c1ccccc1 (stereo not given) | 6150 |
